# Assay results: the supplement of paper PMC11732987, “Enantioselective OTUD7B fragment discovery through chemoproteomics screening and high-throughput optimisation” (Communications Chemistry, 2025)
# Values without a mark were called inactive.
# Assays:
# Assay in all cases: log2 ratio of Biotin-Ahx-Ub-VS probe labelling (fragment/DMSO); higher = less target engagement (more negative = stronger competition), active = hit call of the paper (q ≤ 0.05, log2 ratio ≤ -1)
# Conditions in all cases: compound concentration: 200 uM; treatment time: 3 h
# OTUD6B = molecular target: T1, OTUD6B (UniProt Q8N6M0)
# T1 sequence (whole entry): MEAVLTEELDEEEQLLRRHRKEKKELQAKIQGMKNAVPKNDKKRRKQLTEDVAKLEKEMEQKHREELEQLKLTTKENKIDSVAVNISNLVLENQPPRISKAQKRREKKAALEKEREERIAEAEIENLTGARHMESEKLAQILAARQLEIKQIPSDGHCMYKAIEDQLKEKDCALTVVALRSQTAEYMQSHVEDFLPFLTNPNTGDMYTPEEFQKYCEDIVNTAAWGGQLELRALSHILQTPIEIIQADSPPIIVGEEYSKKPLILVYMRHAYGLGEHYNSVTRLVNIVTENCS
# Outline: (§1)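 Labelling with Biotin-Ahx-Ub-VS (0.5 µM final, 1 h) followed a 3 h triplicate treatment of HEK293T lysate (495 µg per sample, Tris/CHAPS/IGEPAL buffer with protease inhibitors) with fragment at 200 µM or vehicle. Labelled DUBs were NeutrAvidin-enriched, digested with LysC and trypsin, and run by diaPASEF LC-MS/MS. The values, average log2 fragment/vehicle ratios by unpaired t-test, come from global-median-normalised Spectronaut label-free quantities. Proteins with ≥2 unique peptides were used.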
# OTUD7B = molecular target: T2, OTUD7B (UniProt Q6GQQ9)
# T2 sequence (whole entry): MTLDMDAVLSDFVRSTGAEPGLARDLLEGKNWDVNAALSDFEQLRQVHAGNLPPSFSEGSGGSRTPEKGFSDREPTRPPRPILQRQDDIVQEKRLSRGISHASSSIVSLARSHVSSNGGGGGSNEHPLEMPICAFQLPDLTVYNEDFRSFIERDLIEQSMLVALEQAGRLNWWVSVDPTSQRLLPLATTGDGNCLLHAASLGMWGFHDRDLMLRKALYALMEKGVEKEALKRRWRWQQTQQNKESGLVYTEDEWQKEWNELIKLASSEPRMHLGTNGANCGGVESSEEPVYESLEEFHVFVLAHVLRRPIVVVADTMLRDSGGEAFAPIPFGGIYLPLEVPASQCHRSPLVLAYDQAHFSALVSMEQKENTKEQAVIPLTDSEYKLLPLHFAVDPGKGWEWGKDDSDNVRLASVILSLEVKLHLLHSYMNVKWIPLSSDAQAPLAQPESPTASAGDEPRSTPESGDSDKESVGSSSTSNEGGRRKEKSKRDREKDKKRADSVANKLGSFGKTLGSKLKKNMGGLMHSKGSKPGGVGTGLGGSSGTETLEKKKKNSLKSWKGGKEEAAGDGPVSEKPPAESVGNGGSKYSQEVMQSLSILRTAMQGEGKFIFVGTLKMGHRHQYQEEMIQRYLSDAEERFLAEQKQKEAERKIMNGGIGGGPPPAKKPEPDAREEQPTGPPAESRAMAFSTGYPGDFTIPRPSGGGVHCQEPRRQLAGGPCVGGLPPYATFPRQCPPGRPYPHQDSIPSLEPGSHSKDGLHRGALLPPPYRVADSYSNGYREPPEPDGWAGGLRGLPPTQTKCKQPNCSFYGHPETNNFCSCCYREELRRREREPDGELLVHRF
# Outline: as §1
# PRPF8 = PRPF8 (UniProt Q6P2Q9)
# Outline: as §1
# PSMD7 = molecular target: T3, PSMD7 (UniProt P51665)
# T3 sequence (whole entry): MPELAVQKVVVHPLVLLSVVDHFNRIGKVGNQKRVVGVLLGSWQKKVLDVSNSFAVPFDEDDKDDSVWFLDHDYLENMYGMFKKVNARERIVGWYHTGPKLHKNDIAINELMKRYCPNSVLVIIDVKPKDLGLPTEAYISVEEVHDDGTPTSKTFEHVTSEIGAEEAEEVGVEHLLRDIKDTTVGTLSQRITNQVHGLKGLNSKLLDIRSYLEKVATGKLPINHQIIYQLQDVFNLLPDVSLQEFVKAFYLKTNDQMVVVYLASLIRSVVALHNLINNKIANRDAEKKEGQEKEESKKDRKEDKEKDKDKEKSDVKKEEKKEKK
# Outline: as §1
# UCHL1 = UCHL1 (UniProt P09936)
# UCHL1, sequence (P09936 whole entry, looked up): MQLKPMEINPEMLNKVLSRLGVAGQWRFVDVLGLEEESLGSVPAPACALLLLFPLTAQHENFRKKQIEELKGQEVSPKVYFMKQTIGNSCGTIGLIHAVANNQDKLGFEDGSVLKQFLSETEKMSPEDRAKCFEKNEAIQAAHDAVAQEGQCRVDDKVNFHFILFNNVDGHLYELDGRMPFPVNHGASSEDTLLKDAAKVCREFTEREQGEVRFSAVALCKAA
# Outline: as §1
# UCHL3 = molecular target: T4, UCHL3 (UniProt P15374)
# T4 sequence (whole entry): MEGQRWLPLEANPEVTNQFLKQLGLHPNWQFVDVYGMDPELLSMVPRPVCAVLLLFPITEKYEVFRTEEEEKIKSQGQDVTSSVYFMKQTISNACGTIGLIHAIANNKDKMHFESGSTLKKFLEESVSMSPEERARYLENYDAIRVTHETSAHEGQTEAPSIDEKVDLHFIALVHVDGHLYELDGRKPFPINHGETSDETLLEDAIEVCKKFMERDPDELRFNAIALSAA
# Outline: as §1
# UCHL5 = molecular target: T5, UCHL5 (UniProt Q9Y5K5)
# T5 sequence (whole entry): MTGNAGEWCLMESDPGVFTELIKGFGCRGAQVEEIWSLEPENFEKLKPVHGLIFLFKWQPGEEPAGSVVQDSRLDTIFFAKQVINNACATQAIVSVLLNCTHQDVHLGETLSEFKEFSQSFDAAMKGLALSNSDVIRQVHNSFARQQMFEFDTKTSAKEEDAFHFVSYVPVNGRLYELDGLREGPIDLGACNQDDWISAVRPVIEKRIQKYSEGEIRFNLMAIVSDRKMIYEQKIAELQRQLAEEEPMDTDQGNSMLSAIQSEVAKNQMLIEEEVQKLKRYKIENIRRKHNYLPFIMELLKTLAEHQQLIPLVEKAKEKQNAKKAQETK
# Outline: as §1
# USP10 = USP10 (UniProt Q14694)
# USP10, sequence (Q14694 whole entry): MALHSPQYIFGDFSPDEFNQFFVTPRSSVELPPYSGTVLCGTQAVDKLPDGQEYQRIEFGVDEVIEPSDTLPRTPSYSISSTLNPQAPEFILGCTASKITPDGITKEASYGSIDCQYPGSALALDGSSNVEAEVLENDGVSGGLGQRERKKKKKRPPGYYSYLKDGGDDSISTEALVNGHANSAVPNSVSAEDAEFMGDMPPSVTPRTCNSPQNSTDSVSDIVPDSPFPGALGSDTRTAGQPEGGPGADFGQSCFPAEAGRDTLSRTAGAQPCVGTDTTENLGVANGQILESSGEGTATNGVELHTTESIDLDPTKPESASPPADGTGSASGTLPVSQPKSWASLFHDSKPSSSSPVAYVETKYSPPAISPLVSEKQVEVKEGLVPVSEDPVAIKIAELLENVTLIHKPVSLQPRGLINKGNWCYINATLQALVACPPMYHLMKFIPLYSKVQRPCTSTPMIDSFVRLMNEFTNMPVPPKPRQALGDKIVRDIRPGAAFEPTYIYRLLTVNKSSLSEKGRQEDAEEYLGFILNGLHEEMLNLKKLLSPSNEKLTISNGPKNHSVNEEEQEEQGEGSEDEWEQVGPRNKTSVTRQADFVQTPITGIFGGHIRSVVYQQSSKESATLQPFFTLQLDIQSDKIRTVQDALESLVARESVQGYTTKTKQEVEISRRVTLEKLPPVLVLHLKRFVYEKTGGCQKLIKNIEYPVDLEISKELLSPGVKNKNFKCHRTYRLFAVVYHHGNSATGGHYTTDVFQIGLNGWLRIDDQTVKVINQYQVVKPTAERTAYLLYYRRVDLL
# Outline: as §1
# USP15 = molecular target: T6, USP15 (UniProt Q9Y4E8)
# T6 sequence (whole entry): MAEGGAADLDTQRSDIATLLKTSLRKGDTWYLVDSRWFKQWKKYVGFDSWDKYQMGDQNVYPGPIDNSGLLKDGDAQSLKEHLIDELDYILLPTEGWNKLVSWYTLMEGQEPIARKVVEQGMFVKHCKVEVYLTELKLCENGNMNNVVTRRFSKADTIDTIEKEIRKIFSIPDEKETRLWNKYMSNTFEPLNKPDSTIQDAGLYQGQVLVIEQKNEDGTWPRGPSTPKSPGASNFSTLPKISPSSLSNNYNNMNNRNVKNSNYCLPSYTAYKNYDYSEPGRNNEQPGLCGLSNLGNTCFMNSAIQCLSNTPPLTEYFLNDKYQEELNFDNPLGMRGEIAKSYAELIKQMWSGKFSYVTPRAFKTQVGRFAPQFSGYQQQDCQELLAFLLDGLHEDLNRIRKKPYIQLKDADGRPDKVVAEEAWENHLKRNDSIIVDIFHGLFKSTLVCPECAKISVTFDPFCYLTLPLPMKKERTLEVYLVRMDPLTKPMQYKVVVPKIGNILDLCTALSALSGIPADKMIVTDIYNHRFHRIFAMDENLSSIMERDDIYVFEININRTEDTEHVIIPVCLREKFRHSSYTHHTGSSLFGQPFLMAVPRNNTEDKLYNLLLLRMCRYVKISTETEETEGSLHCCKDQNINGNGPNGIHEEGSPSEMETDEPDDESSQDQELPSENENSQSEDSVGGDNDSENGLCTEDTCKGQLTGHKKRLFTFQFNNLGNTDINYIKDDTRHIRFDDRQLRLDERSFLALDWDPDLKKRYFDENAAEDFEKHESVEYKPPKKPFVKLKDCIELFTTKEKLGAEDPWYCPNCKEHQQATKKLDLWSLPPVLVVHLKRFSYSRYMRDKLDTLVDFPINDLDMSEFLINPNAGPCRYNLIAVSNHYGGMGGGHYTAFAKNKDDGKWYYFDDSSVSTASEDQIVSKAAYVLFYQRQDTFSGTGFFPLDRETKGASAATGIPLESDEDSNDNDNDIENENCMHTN
# Outline: as §1
# USP16 = USP16 (UniProt Q9Y5T5)
# USP16, sequence (Q9Y5T5 whole entry, looked up): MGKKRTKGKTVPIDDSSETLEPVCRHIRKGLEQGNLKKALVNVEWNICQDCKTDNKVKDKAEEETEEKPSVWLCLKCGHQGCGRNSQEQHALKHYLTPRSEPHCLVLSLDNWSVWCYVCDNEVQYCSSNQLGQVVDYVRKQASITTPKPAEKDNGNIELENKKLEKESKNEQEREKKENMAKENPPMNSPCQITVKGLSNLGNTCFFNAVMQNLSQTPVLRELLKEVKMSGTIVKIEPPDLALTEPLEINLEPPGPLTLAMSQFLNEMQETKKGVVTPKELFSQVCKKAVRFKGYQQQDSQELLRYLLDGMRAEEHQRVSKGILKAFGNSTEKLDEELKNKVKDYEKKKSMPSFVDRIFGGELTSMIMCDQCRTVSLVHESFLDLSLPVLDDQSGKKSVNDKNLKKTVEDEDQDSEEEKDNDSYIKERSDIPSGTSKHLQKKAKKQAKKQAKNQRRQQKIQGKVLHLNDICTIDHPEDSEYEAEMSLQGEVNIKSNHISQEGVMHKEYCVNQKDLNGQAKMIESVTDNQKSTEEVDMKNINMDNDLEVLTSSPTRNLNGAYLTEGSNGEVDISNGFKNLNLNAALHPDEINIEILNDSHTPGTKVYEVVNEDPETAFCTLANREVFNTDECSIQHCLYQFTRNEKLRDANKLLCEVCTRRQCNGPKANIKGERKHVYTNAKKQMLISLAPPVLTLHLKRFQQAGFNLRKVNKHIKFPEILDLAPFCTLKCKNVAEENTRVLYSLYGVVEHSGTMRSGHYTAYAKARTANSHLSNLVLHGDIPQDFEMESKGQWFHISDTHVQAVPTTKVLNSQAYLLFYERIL
# Outline: as §1
smiles,measurement,setting,value
Cc1cc(C(=O)NC2CCN(C(=O)CCl)CC2)no1,log2 ratio of Biotin-Ahx-Ub-VS probe labelling,OTUD6B,-0.173
same,log2 ratio of Biotin-Ahx-Ub-VS probe labelling,OTUD7B,-0.263
same,log2 ratio of Biotin-Ahx-Ub-VS probe labelling,PRPF8,-0.0374
same,log2 ratio of Biotin-Ahx-Ub-VS probe labelling,PSMD7,-0.0768
same,log2 ratio of Biotin-Ahx-Ub-VS probe labelling,UCHL1,-1.58 (active)
same,log2 ratio of Biotin-Ahx-Ub-VS probe labelling,UCHL3,0.336
same,log2 ratio of Biotin-Ahx-Ub-VS probe labelling,UCHL5,-0.135
same,log2 ratio of Biotin-Ahx-Ub-VS probe labelling,USP10,-0.197
same,log2 ratio of Biotin-Ahx-Ub-VS probe labelling,USP15,-0.252
same,log2 ratio of Biotin-Ahx-Ub-VS probe labelling,USP16,0.021
